The structures appear in SMILES notation. Values joined by “and” are separate entries in the source; they are usually repeats but may differ in a detail not shown here. Equal values may be shown once. Records with an inconclusive call do not appear. Active and inactive are the calls of the source. Unless noted, no stated cut-off is given here; in the data, active means inhibition above about 80%; inactive means the rest.

Consider twelve compounds from PubChem BioAssay.

Experiment [1] can be described thus: viability loss in pontine glioma line – cell-based, SU-DIPG-XXV, MIPE5.0, CellTiter-Glo, qHTS, dose response (AID 1347065; cut-off not given, nearly all actives have AC50 up to about 26 µM;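 further: cells exposed to compound for 48 hours before ATP readout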). The settings on record: CellTiter-Glo ATP luminescence. In general terms: ATP-based viability assays read luminescence as a measure of living cells.
Experiment [2] is described as follows: growth inhibition, single agents and combos, LFS_MB_1R, cell-based, cisplatin or BGB combos, synergistic combos for chromothripsis tumors (AID 1671452).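 Further: cells exposed for 96 hours before readout.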 The conditions noted are these: LFS_MB_1R medulloblastoma cells, stronger effect = higher value.
A short description of experiment [3]: growth inhibition, single agents and combos, CRL2098, cell-based, BGB or cisplatin IC20 combos, synergistic combos for chromothripsis tumors (AID 1671454).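 Further: cells exposed for 96 h before readout; 0% = vehicle DMSO and 100% = killing by high DMSO.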 The conditions noted are these: CRL2098 osteosarcoma cells, drug combinations, stronger effect = higher value.
The nature of experiment [4]: growth inhibition, single agents and combos, HD-MB03, cell-based, BGB or cisplatin IC20 combos, synergistic combos for chromothripsis tumors (AID 1671455; in the data active means inhibition above about 83%;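 further: 0% = vehicle DMSO and 100% = high DMSO as cytotoxic control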). The settings on record: HD-MB03 medulloblastoma cells, stronger effect = higher value.
A short description of experiment [5]: growth inhibition, single agents and combos, UWB1.289, cell-based, BGB or cisplatin combos, synergistic combos for chromothripsis tumors (AID 1671456).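 Further: cells exposed to compound for four days; 0% = vehicle DMSO and 100% = killing by high DMSO.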 The conditions noted are these: UWB1.289 ovarian carcinoma cells, stronger effect = higher value.
Experiment [6] in a line: growth inhibition, single agents and combos, LFS_MB_2R, cell-based, cisplatin combos, synergistic combos for chromothripsis tumors (AID 1671457).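 Further: cells exposed to compound for four days before readout.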 The conditions noted are these: LFS_MB_2R medulloblastoma cells, stronger effect = higher value.
A short description of experiment [7]: UWB1.289_BRCA1 ovarian cancer growth, cell-based, BGB or cisplatin combinations (AID 1671459). The settings on record: UWB1.289 BRCA1 ovarian carcinoma, drug combinations, stronger effect = higher value.
Experiment [8] in a line: drug combination toxicity in non-malignant astrocytes – cell-based, BGB or cisplatin IC20 combos, cytotoxicity control for chromothriptic childhood tumor combination screen (AID 1671460).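 Further: cells exposed to compounds for 96 hours before viability readout; 0% = vehicle and 100% = killing control.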 The settings on record: Human astrocytes, viability inhibition, drug combinations, at 0.5 µM, stronger effect = higher value.
Experiment [9] in a line: chitosan synthesis blockers in C. neoformans – flow cytometry, Cibacron Brilliant Red staining (AID 1347148; call rule not given here;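 further: compound exposure lasted three days at 37 degrees C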). The conditions noted are these: Cryptococcus neoformans chitosan, stronger effect = lower value; at 10 µM unless noted. On the technique in general: In flow cytometry, cells or beads pass a laser one at a time.
Experiment [10] in a line: viability loss in pontine glioma line – cell-based, SU-DIPG-XIII, MIPE5.0, CellTiter-Glo, qHTS, dose response (AID 1347064; cut-off not given, nearly all actives have AC50 up to about 23 µM). The conditions noted are these: CellTiter-Glo ATP luminescence.
The nature of experiment [11]: viability loss in pontine glioma line – cell-based, SU-DIPG-XVII, MIPE5.0, CellTiter-Glo, qHTS, dose response (AID 1347060; cut-off not given, nearly all actives have AC50 up to about 26 µM). The conditions noted are these: CellTiter-Glo ATP luminescence.
Experiment [12] in a line: JHH-DIPG-1 glioma cell viability, MIPE5.0 library, CellTiter-Glo luminescence, qHTS (AID 1347067; cut-off not given, nearly all actives have AC50 up to about 26 µM;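 further: cells exposed to compound for 48 hours before readout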). The conditions noted are these: JHH-DIPG-1 glioma viability, CellTiter-Glo ATP luminescence.
In experiment [13] the test system is Neuropilin-2 / VEGF-C interaction (human). Nature of the experiment: small molecules blocking Neuropilin-2/VEGF-C interaction – biochemical, microplate binding format, z-score (AID 743281; call rule not given here). The settings on record: microplate NRP2/VEGF-C binding assay; stronger effect = lower value.
[14] abbreviates: measured here: combination with BGB IC40, at 0.05 µM.
[15] abbreviates: measured here: combination with cisplatin, at 0.5 µM.
[16] abbreviates: measured here: combination with cisplatin, at 5 µM.
The mark [17] stands for this setting: measured here: combination with BGB at IC20, at 0.5 µM.
The mark [18] stands for this setting: measured here: combination with cisplatin at IC20, at 0.5 µM.
[19] abbreviates: measured here: combo with BGB at IC20, at 0.5 µM.
[20] abbreviates: measured here: combo with cisplatin at IC20, at 0.5 µM.
Setting [21] is: measured here: inhibition with BGB combination, at 0.05 µM.
Setting [22] is: measured here: inhibition with cisplatin combination, at 0.05 µM.
The mark [23] stands for this setting: BGB combination, concentration series, at 5 µM.
Setting [24] is: cisplatin combination, concentration series, at 5 µM.
Setting [25] is: measured here: combo with BGB IC20.
Setting [26] is: measured here: combo with cisplatin IC20.

Usually AC50 stands for the concentration giving half of the maximal activity seen. With `Cc1c(-c2ccc(O)cc2)n(Cc2ccc(OCCN3CCCCCC3)cc2)c2ccc(O)cc12`, the AC50 in experiment [1] is 20.9 µM (active).
A word on the inhibition: it is the relative decrease from the control value, in per cent. As for `CN1C[C@@H]2C[C@H]1CN2c1cc2c(cc1F)c(=O)c(C(=O)O)cn2C1CC1`, the inhibition in [2] (at 0.5 µM) is -32.5% (inactive); in experiment [2] (setting [14]), -27.6%; in experiment [2] (setting [15]), -60%; in experiment [2] (setting [16]), -44.9%; in [3] (at 0.5 µM) it was -70.8% (inactive); in experiment [3] (setting [17]) it was -121%. The inhibition in [3] (setting [18]) is -50%; in experiment [4] (at 0.5 µM), -14.8% (inactive); in experiment [4] (setting [19]), -11.6%; in experiment [4] (setting [20]) it was -20.6%; in experiment [5] (at 0.5 µM), -14.3% (inactive); in experiment [5] (setting [21]), -14.8%. In addition, the inhibition in experiment [5] (setting [22]) was -20.1%; in [6] (at 0.5 µM) it was -7.92% (inactive); in [6] (setting [15]) it was -3.36%; in experiment [6] (setting [16]), -96.9%; in [7] (setting [23]) it was -23.3%; in experiment [7] (at 0.5 µM), -16% (inactive). In addition, the inhibition in experiment [7] (setting [24]) was 2.38%; in [8] it was -25.7% (inactive); in experiment [8] (setting [25]) it was -14.8%; in [8] (setting [26]), -51.5%.
Turning to `Cc1cccc(Nc2cc(Cl)nc(SCC(=O)O)n2)c1C`, the fold fluorescence in [9] is 4.05 (inactive).
As to `CCCCCCCCCCCCCCCCCCOP(=O)([O-])OC1CC[N+](C)(C)CC1`, the call in [10] was inactive.
On to `CN1CCN(C2=Nc3cc(Cl)ccc3Nc3ccccc32)CC1`, for which the AC50 in experiment [1] is 13.2 µM (active). The fold fluorescence in experiment [9] was 11 [at 153 µM] (inactive).
Turning to `CC(C(=O)O)c1cccc(C(=O)c2ccccc2)c1` (stereo not given), the call in experiment [11], in experiment [10], in experiment [1] and in experiment [12] was inactive.
For the compound `CCCC(CCC)C(=O)O`, the outcome in experiment [11], in [1] and in experiment [12] was inactive. The inhibition was -27.6% (inactive) and -16.5% (inactive) in [2] (at 0.5 µM); -35.5% and -12.1% in experiment [2] (setting [14]); -35% and -39.3% in experiment [2] (setting [15]); 2.7% and -48.1% in experiment [2] (setting [16]); -45.4% (inactive) and -15.9% (inactive) in experiment [3] (at 0.5 µM); -45.9% and -23.5% in [3] (setting [17]). The inhibition in experiment [3] (setting [18]) is -34.5% and 0.202%; in experiment [4] (at 0.5 µM) it was -15.1% (inactive) and -0.6% (inactive); in experiment [4] (setting [19]), -17% and -10.3%; in experiment [4] (setting [20]), -14.1% and 6.37%; in experiment [5] (at 0.5 µM) it was -4.81% (inactive) and 13.2% (inactive); in experiment [5] (setting [21]), -26.3% and 5.38%. For the same compound, the inhibition in experiment [5] (setting [22]) is -23.4% and 27.8%; in [6] (at 0.5 µM) it was -16.9% (inactive) and 1.18% (inactive); in experiment [6] (setting [15]), -15.6% and 6.48%; in [6] (setting [16]) it was -69.4% and 11.4%; in [7] (setting [23]), -15.2% and 3.45%; in experiment [7] (at 0.5 µM), -19% (inactive) and 7.15% (inactive). Further, the inhibition in experiment [7] (setting [24]) was 0.227% and -13.4%; in [8], -9% (inactive) and 2.09% (inactive); in experiment [8] (setting [25]), -11% and 1.03%; in experiment [8] (setting [26]), 0.797% and 9.29%.
Regarding `CC(C)OC(=O)C(C)(C)Oc1ccc(C(=O)c2ccc(Cl)cc2)cc1`, the compound was called inactive in experiment [10] and in experiment [12].
With `O=C(CCCN1CCC(O)(c2ccc(Cl)cc2)CC1)c1ccc(F)cc1`, in experiment [13], the z-score was -0.0752 (inactive).
Take `COC(=O)C1=C(C)NC(C)=C(C(=O)OC)C1c1ccccc1[N+](=O)[O-]`: the z-score in experiment [13] is -0.452 (inactive). Besides, in [9], the fold fluorescence was 3.72 [at 144.4 µM] (inactive).
For the compound `CN(C)C(=O)C(CCN1CCC(O)(c2ccc(Cl)cc2)CC1)(c1ccccc1)c1ccccc1`, the result in experiment [10] and in experiment [12] was inactive. The fold fluorescence in [9] was 10.1 [at 104.8 µM] (inactive).
`O=C(O)CCc1nc(-c2ccccc2)c(-c2ccccc2)o1`: the z-score in experiment [13] is 0.876 (inactive).
